TrxR1 substrate: rat thioredoxin reductase 1 substrate activity | O89049 | purified TrxR1 substrate turnover, NADPH consumption readout | Potency, µM (highest dose often 114 µM), for inactives: at the highest dose activity change, negative = substrate turnover | 390,000 compounds, 0.01% hits; note: % is set by controls: 0 for no effect and ±100 for the full control effect; nearly all actives have a fitted effect of over 50% in size
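Rat TrxR1, dispensed at 90 nM, was prereduced with 400 uM NADPH (final) for 5 min at ~22 deg C, then incubated with compound 15 min before 400 uM selenite. A first-read NADPH fluorescence drop versus no-compound background flagged substrates.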
TrxR1 inh: rat TrxR1 inhibition | O89049 | recombinant rTrxR1, NADPH fluorescence consumption, selenite substrate | 390,000 compounds, 1% hits | Potency, µM (top dose mostly 114 µM), for inactives: at the top dose activity change, negative = inhibition, actives largely listed as inhibitors; note: % is set by controls: 0 for no effect and ±100 for the full control effect; nearly all actives have a fitted effect of over 65% in size
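Rat TrxR1 (90 nM in the dispensed reagent) was pre-reduced with 400 uM NADPH for 5 min at room temperature, then incubated with compound for 15 min. After 400 uM selenite was added, NADPH fluorescence (Ex 340/Em 450 nm) was followed for 8 min.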
Vif-APOBEC3G blk: Vif-A3G binding inhibition; AID 602310; HeLa A3G-eYFP + Vif (tagged APOBEC3G with the HIV-1 protein that degrades it), YFP fluorescence, overnight; Potency, µM (series often up to 46.1 µM), for inactives: at the top dose activity, negative = active, usual class: inhibitors; 410,000 compounds, 0.076% hits; note: % is set by controls: 0 for no effect and ±100 for the full control effect; nearly all actives have a fitted effect of over 60% in size
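HeLa cells stably expressing Vif and C-terminally eYFP-tagged A3G, seeded overnight at 37 deg C, then exposed to compound by pintool overnight at 37 deg C. Rise in yellow fluorescence (Ex 488/Em 500-530, Acumen) marks blocked Vif-driven A3G degradation.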
VDR inhibitor: blocks the human vitamin D receptor | VDR-SRC2-3 peptide fluorescence polarization, 2 h | Potency, µM, inactives show max response, negative = inhibition, most hits filed as inhibitors | 400,000 compounds, 0.93% hits; note: % is set by controls: 0 for no effect and ±100 for the full control effect
Target sequence (P11473 whole entry, looked up): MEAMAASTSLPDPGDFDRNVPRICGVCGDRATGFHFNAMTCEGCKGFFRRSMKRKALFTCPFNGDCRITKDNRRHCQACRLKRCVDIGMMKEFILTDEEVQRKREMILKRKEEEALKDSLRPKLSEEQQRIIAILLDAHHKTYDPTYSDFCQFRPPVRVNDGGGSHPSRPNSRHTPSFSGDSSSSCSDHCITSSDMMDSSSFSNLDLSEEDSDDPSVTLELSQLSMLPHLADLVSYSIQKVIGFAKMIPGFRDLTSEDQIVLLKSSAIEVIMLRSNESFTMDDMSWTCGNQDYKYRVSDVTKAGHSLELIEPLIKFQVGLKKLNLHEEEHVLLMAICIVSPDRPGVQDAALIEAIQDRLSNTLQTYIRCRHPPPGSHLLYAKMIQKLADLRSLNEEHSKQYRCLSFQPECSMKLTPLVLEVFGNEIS
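The screen uses fluorescence polarization to detect compounds that interfere with recruitment of the SRC2-3 coactivator peptide to VDR; plates are read after 2 h at room temperature.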
Vif-A3F inh: inhibitors of Vif-A3F interaction | HeLa A3F-eYFP + Vif (tagged APOBEC3F with the HIV-1 protein that degrades it), YFP fluorescence increase | Potency, µM (series often up to 46.1 µM), inactives show at the highest dose activity, negative = active | 390,000 compounds, 0.2% hits | AID 602313; note: % of control where 0% means no effect; nearly all actives have a fitted effect of over 65% in size
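HeLa cells stably expressing Vif plus C-terminally eYFP-tagged A3F were seeded, incubated overnight at 37 deg C, dosed with compound, incubated overnight again at 37 deg C. Yellow fluorescence (Ex 488/Em 500-530) reported blocked Vif-mediated A3F-eYFP degradation.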
An asterisk follows results filed as active; i = inactive; ? = inconclusive; / = not tested or not shown; [ ] = dose if it differs, or a comment. Most compounds without a hit are left out; they make up all but 1.8% or so of the library. Calls come from the whole dose curve; as a rule, active = well fitted curve in the direction sought with a large enough effect; inconclusive = small, poorly fitted or top-dose-only effect, or another doubt; inactive = no such curve, though single readings can be large; an effect the other way counts as inactive or inconclusive. Potency is the fitted concentration of half-maximal effect.

SMILES | TrxR1 substrate | TrxR1 inh | Vif-APOBEC3G blk | VDR inhibitor | Vif-A3F inh
O=C(C1=C(O)C(=O)N(CCN2CCOCC2)C1c1cccs1)c1cc2ccccc2o1 (centres undefined) | -1% | 56µM* | -6% | -13% | -10%
Cc1ccccc1NC(=O)CSC(N)=O | 2%[57.1 µM] | 41% | 1% | 25µM* | 6%
CCCc1cc(=O)oc2c(CN3CCN(C)CC3)c(O)c(Cl)cc12 | i | 40µM* | 1% | -1% | /
CCOC(=O)c1nnn(-c2nonc2-n2cccc2)c1CCl | 13% | 13µM* | -19% | 1% | 1%
COc1cc(C2c3c(oc4ccccc4c3=O)C(=O)N2c2nnc(C(C)C)s2)cc(OC)c1OC (centres undefined) | 1% | 11% | 1% | -17% | -6%
Cc1ccc(S(=O)(=O)CCNC(=O)Cc2ccccc2)cc1 | 3% | 17% | 1% | 56µM* | -3%
c1ccc(Nc2cc(-c3ccoc3)ncn2)cc1 | / | / | / | 11µM* | /
CS(=O)(=O)c1ncc(Cl)c(C(=O)Nc2ccc(N3CCOCC3)cc2)n1 | 4% | 10µM* | ? | -70% | 0%
CC(OC(=O)c1ccccc1OCC(=O)Nc1ccc(Br)cc1)C(=O)NC1CCCC1 (centres undefined) | -7% | -6% | / | / | /
CCC1CO/C(=C(\C(Cl)=C(Cl)Cl)[N+](=O)[O-])N1 (centres undefined) | 4% | 16µM* | 0% | -6% | -8%
COc1cc(C(=S)N2CCOCC2)cc(OC)c1OS(=O)(=O)c1ccc(Cl)cc1 | -4% | 43%[2.29 µM] | 1% | 89µM* | 0%
COc1ccc(C(=O)/C=C/Nc2ccc([N+](=O)[O-])cc2C)c(OC)c1 | 4% | 3% | -3% | 5% | 22µM*
COc1cc(C(=O)NS(=O)(=O)c2ccccc2C)ccc1Cc1cn(C)c2ccc(NC(=O)OC3CCCC3)cc12 | / | / | / | 50µM* | /
C=CC1=C(C(=O)O)N2C(=O)[C@@H](NC(=O)C(N=O)c3csc(N)n3)[C@H]2SC1 (some centres undefined) | / | / | / | 45µM* | /
CSCC[C@H](NC(=O)[C@@H]1CCCN1C(=O)[C@H](CCCN=C(N)N)NC(=O)[C@H](CC(C)C)NC(=O)[C@@H]1CCCN1C(=O)[C@@H](NC(=O)[C@@H](N)CCC(N)=O)C(C)C)C(=O)N[C@H](C(=O)N[C@@H](Cc1ccc(O)cc1)C(=O)N[C@@H](CCCCN)C(=O)O)[C@@H](C)O | / | / | / | -1% | /
CCOC(=O)/C=C/c1ccc2c(c1)S(=O)(=O)N(C1CCCC1)[C@H]2CC(=O)OCC | -8% | 23% | 3% | / | /
O=C(/C=C/c1ccco1)Nc1ccc(CN2CCOCC2)cc1 | -11% | -26% | -2% | -23% | -2%
CN(C)c1ccc(Cc2cc3c(O)ccc(O)c3cc(Cc3ccc(N(C)C)cc3)c2=O)cc1 | -13% | 11µM* | -5% | 45µM* | -5%
CN(Cc1ccco1)c1cc(-c2ccoc2)ncn1 | / | / | / | 28µM* | /
O=C(Nc1ccccc1-c1nc2ccccc2[nH]1)c1ccc(N2C(=O)CCC2=O)cc1 | 24%[57.1 µM] | -1%[57.1 µM] | ? | 7% | 11µM*
COc1ccc(CNc2ccnc(-c3ccccc3Cl)n2)c(OC)c1 | / | / | / | -6% | /
CCN(CC)CCN(C(=O)CCS(=O)(=O)c1ccccc1)c1nc2cc(OC)c(OC)cc2s1 | -3% | 11µM* | -2% | -11% | 4%
O=C(CC1OC(=O)c2ccccc21)Nc1ccccc1N1CCOCC1 (centres undefined) | -6% | 10%[57.1 µM] | 1% | -4% | 3%
COc1ccc(NC(=O)CCCn2nc(C)c3sc4ccccc4c3c2=O)cc1 | 6% | 18% | 4% | 9% | -7%
O=C(COc1ccc([N+](=O)[O-])cc1)N1CCC(c2nc3ccccc3s2)CC1 | -3% | 15% | 0% | 13% | -2%
SMILES | TrxR1 substrate | TrxR1 inh | Vif-APOBEC3G blk | VDR inhibitor | Vif-A3F inh
Cc1cccn2c(=O)cc(CSc3nnc(NC(=O)COc4ccc(F)cc4)s3)nc12 | 4%[57.1 µM] | 13%[57.1 µM] | 2% | 4% | 2%
O=c1[nH]nc(-c2ccc([N+](=O)[O-])o2)c(=O)[nH]1 | -5% | 13µM* | 3% | -16% | 1%
CC(/C=N/n1c(-c2ccncc2)n[nH]c1=S)=C\c1ccco1 | -13% | 50µM* | -1% | -12% | 9%
CCCCC[C@H](O)/C=C/[C@@H]1[C@@H](C/C=C\CCCC(=O)O)[C@@H](O)C[C@@H]1O | / | / | / | 2% | /
Cc1cccc(Nc2nnc(SC/C(O)=C(\C#N)c3nc4ccccc4[nH]3)s2)c1 | -9% | ? | -27% | 5% | 22µM*
O=C(Nc1cccc2cccnc12)c1ccc(Br)cc1 | 11%[0.457 µM] | 13% | -3% | 11% | /
Cc1ccc(N2C(=O)[C@@H]3CSC(c4ccc(F)cc4)N3C2=O)cc1 (some centres undefined) | -2% | 5% | 3% | -2% | -4%
COc1cc2c(NC3CCN(C)CC3)nc(N3CCCN(C)CC3)nc2cc1OCc1ccccc1 | 31% | -18% | / | / | /
O=C1c2cccc3c(N4CCCCC4)ccc(c23)C(=O)N1CCO | 0%[57.1 µM] | 11%[57.1 µM] | ? | -11% | ?
Cc1cc(C(F)(F)F)c(C#N)c(SCC(=O)Nc2nc3ccccc3s2)n1 | -10% | -10% | ? | -14% | 22µM*
COC(=O)CSc1nc(SC)nc2c1sc1nc(-c3ccco3)c3c(c12)CC(C)(C)OC3 | 0% | 15% | 3% | -5% | 0%
Cc1ccc(-c2c(C3C4C=CCCC4(C)C(=O)N3Cc3ccccc3)ccc3ccccc23)cc1 (centres undefined) | 1% | 2% | 2% | -11% | /
